Test results published in PubChem BioAssay AID1159580 (chemical genetic matrix, 2015).
The campaign covered roughly 5,500 compounds. About 2,000 (36%) were called active. Another 18% or so got no clear call; they are omitted. Cut-off read from the data, not from the text of the source: active = normalized growth mostly below about 0.91 (no sharp cut-off); inconclusive = no clear call, values can overlap the other calls; inactive = mostly above about 0.92. The list shows a part of the results.

Assay: chemical genetic growth profiling, strain panel (AID 1159580);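 note: tested at 20 µM; growth read once vehicle control cultures reached saturation at 30 °C; 1 = growth at the plate median or of vehicle wells; lower values mean less growth of the strain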
Conditions: growth OD

Measured: normalized growth

O=C(O)CCC(=O)OC[C@@H](NC(=O)C(Cl)Cl)[C@H](O)c1ccc([N+](=O)[O-])cc1
inactive: S. cerevisiae deletion strains, locus YJR043C, strain POL32, stronger effect = lower value 0.977 | S. cerevisiae deletion strains, locus YJR066W, strain TOR1, stronger effect = lower value 0.981 | S. cerevisiae deletion strains, locus YKL009W, strain mrt4, stronger effect = lower value 1 | S. cerevisiae deletion strains, locus YKL068W, stronger effect = lower value 0.962 | S. cerevisiae deletion strains, locus YKL085W, strain MDH1 (second series), stronger effect = lower value 0.99 | S. cerevisiae deletion strains, locus YKL085W, strain MDH1, stronger effect = lower value 0.99 | S. cerevisiae deletion strains, locus YKL160W, strain elf1, stronger effect = lower value 0.98 | S. cerevisiae deletion strains, locus YKL190W, strain CNB1, stronger effect = lower value 0.993 | S. cerevisiae deletion strains, locus YKR001C, strain vps1, stronger effect = lower value 0.967 | S. cerevisiae deletion strains, locus YKR026C, strain gcn3, stronger effect = lower value 0.984 | S. cerevisiae deletion strains, locus YKR091W, strain srl3, stronger effect = lower value 0.971 | S. cerevisiae deletion strains, locus YLL001W, strain dnm1, stronger effect = lower value 0.937 | S. cerevisiae deletion strains, locus YLL026W, stronger effect = lower value 0.974 | S. cerevisiae deletion strains, locus YLL041C, strain sdh2, stronger effect = lower value 0.993 | S. cerevisiae deletion strains, locus YLR027C, strain aat2, stronger effect = lower value 0.99 | S. cerevisiae deletion strains, locus YLR039C, strain RIC1, stronger effect = lower value 0.964 | S. cerevisiae deletion strains, locus YLR058C, strain SHM2, stronger effect = lower value 0.976 | S. cerevisiae deletion strains, locus YLR102C, strain apc9, stronger effect = lower value 0.977 | S. cerevisiae deletion strains, locus YLR113W, strain HOG1, stronger effect = lower value 0.973 | S. cerevisiae deletion strains, locus YLR221C, strain rsa3, stronger effect = lower value 0.918 | S. cerevisiae deletion strains, locus YLR258W, strain gsy2, stronger effect = lower value 0.984 | S. cerevisiae deletion strains, locus YLR262C, strain YPT6 (second series), stronger effect = lower value 0.966 | S. cerevisiae deletion strains, locus YLR262C, strain YPT6, stronger effect = lower value 0.866 | S. cerevisiae deletion strains, locus YLR268W, strain sec22, stronger effect = lower value 0.974 | S. cerevisiae deletion strains, locus YLR320W, strain mms22, stronger effect = lower value 0.944 | S. cerevisiae deletion strains, locus YLR330W, strain CHS5, stronger effect = lower value 0.985 | S. cerevisiae deletion strains, locus YLR342W, strain FKS1 (second series), stronger effect = lower value 1.01 | S. cerevisiae deletion strains, locus YLR342W, strain FKS1, stronger effect = lower value 0.986 | S. cerevisiae deletion strains, locus YLR357W, strain rsc2, stronger effect = lower value 1 | S. cerevisiae deletion strains, locus YLR370C, strain arc18, stronger effect = lower value 0.944 | S. cerevisiae deletion strains, locus YLR371W, strain rom2, stronger effect = lower value 0.979 | S. cerevisiae deletion strains, locus YLR384C, strain iki3, stronger effect = lower value 0.987 | S. cerevisiae deletion strains, locus YLR418C, strain cdc73, stronger effect = lower value 0.974 | S. cerevisiae deletion strains, locus YML016C, strain PPZ1, stronger effect = lower value 0.979 | S. cerevisiae deletion strains, locus YML032C, strain rad52, stronger effect = lower value 0.968 | S. cerevisiae deletion strains, locus YML120C, strain ndi1, stronger effect = lower value 0.936 | S. cerevisiae deletion strains, locus YML124C, strain tub3, stronger effect = lower value 0.994 | S. cerevisiae deletion strains, locus YMR058W, strain fet3, stronger effect = lower value 0.983 | S. cerevisiae deletion strains, locus YMR078C, strain ctf18, stronger effect = lower value 0.978 | S. cerevisiae deletion strains, locus YMR125W, strain sto1, stronger effect = lower value 0.962 | S. cerevisiae deletion strains, locus YMR129W, stronger effect = lower value 0.988 | S. cerevisiae deletion strains, locus YMR205C, strain PFK2, stronger effect = lower value 1.01 | S. cerevisiae deletion strains, locus YMR223W, strain ubp8, stronger effect = lower value 0.997 | S. cerevisiae deletion strains, locus YMR231W, strain pep5, stronger effect = lower value 0.996 | S. cerevisiae deletion strains, locus YMR263W, strain SAP30, stronger effect = lower value 1.01 | S. cerevisiae deletion strains, locus YMR307W, strain GAS1, stronger effect = lower value 1.05 | S. cerevisiae deletion strains, locus YNL067W, strain RPL9B, stronger effect = lower value 1.03 | S. cerevisiae deletion strains, locus YNL071W, strain lat1, stronger effect = lower value 0.989 | S. cerevisiae deletion strains, locus YNL153C, strain GIM3, stronger effect = lower value 1.02 | S. cerevisiae deletion strains, locus YNL183C, strain NPR1, stronger effect = lower value 0.93 | S. cerevisiae deletion strains, locus YNL209W, strain ssb2, stronger effect = lower value 0.971 | S. cerevisiae deletion strains, locus YNL233W, strain BNI4, stronger effect = lower value 1.02 | S. cerevisiae deletion strains, locus YNL248C, strain rpa49, stronger effect = lower value 1.02 | S. cerevisiae deletion strains, locus YNL271C, strain bni1, stronger effect = lower value 0.97 | S. cerevisiae deletion strains, locus YNL298W, strain CLA4, stronger effect = lower value 0.983 | S. cerevisiae deletion strains, locus YNL307C, strain MCK1, stronger effect = lower value 0.99 | S. cerevisiae deletion strains, locus YNL322C, strain KRE1 (second series), stronger effect = lower value 0.962 | S. cerevisiae deletion strains, locus YNR049C, strain mso1, stronger effect = lower value 0.972 | S. cerevisiae deletion strains, locus YNR052C, strain pop2, stronger effect = lower value 0.989 | S. cerevisiae deletion strains, locus YOL006C, strain TOP1, stronger effect = lower value 1.15 | S. cerevisiae deletion strains, locus YOL012C, strain htz1 0.661 | S. cerevisiae deletion strains, locus YOL147C, strain pex11, stronger effect = lower value 0.988 | S. cerevisiae deletion strains, locus YOR001W, strain rrp6, stronger effect = lower value 1.04 | S. cerevisiae deletion strains, locus YOR061W, strain CKA2, stronger effect = lower value 0.967 | S. cerevisiae deletion strains, locus YOR069W, strain VPS5, stronger effect = lower value 0.967 | S. cerevisiae deletion strains, locus YOR070C, strain gyp1, stronger effect = lower value 0.999 | S. cerevisiae deletion strains, locus YOR080W, strain dia2, stronger effect = lower value 0.98 | S. cerevisiae deletion strains, locus YOR083W, strain WHI5, stronger effect = lower value 0.978 | S. cerevisiae deletion strains, locus YOR106W, strain vam3, stronger effect = lower value 0.998 | S. cerevisiae deletion strains, locus YOR136W, strain idh2, stronger effect = lower value 0.984 | S. cerevisiae deletion strains, locus YOR144C, strain elg1, stronger effect = lower value 0.988 | S. cerevisiae deletion strains, locus YOR184W, strain ser1, stronger effect = lower value 0.987 | S. cerevisiae deletion strains, locus YOR231W, strain MKK1, stronger effect = lower value 0.971 | S. cerevisiae deletion strains, locus YOR265W, strain rbl2, stronger effect = lower value 0.976 | S. cerevisiae deletion strains, locus YOR270C, strain vph1, stronger effect = lower value 0.987 | S. cerevisiae deletion strains, locus YOR290C, strain snf2, stronger effect = lower value 0.928 | S. cerevisiae deletion strains, locus YOR316C, strain cot1, stronger effect = lower value 0.97 | S. cerevisiae deletion strains, locus YPL051W, strain arl3, stronger effect = lower value 0.998 | S. cerevisiae deletion strains, locus YPL078C, strain atp4, stronger effect = lower value 0.988 | S. cerevisiae deletion strains, locus YPL106C, strain sse1, stronger effect = lower value 0.944 | S. cerevisiae deletion strains, locus YPL240C, strain hsp82, stronger effect = lower value 0.995 | S. cerevisiae deletion strains, locus YPL256C, strain CLN2, stronger effect = lower value 0.981 | S. cerevisiae deletion strains, locus YPR119W, strain clb2, stronger effect = lower value 0.982 | S. cerevisiae deletion strains, locus YPR141C, strain kar3, stronger effect = lower value 0.975 | S. cerevisiae deletion strains, locus YPR163C, strain tif3, stronger effect = lower value 0.983 | S. cerevisiae deletion strains, locus YPR167C, strain met16, stronger effect = lower value 0.991 | S. cerevisiae deletion strains, strain wtn01, stronger effect = lower value 1 | S. cerevisiae strains, strain wild type, stronger effect = lower value 0.984
